# Reference: PubChem BioAssay (NCATS)
# Values joined by “and” are separate entries in the source; they are usually repeats but may differ in a detail not shown here. Identical values can stand only once. Inconclusive results are not listed. Entries that show only a call come without a potency. A number with no mark means an inactive call. Active and inactive are the calls of the source. Unless noted, calls come from the whole dose curve; as a rule, active = well fitted curve in the direction sought with a large enough effect; inconclusive = small, poorly fitted or top-dose-only effect, or another doubt; inactive = no such curve, though single readings can be large; an effect the other way counts as inactive or inconclusive.
# Key:
# [1] = target: Cytochrome P450 2C9 (Homo sapiens) (UniProt P11712); experiment: Cytochrome P450 family 2 subfamily C member 9 (CYP2C9) small molecule antagonists: luciferase biochemical (cell-free) qHTS assay (AID 1645842; active = well fitted curve in the direction sought with a large enough effect in the repeat runs; an effect the other way counts as inactive or inconclusive; note: nearly all actives have a fitted effect of over 55% in size; note: potency is the fitted concentration of half-maximal effect); settings: P450-Glo CYP2C9 enzyme assay, luciferin luminescence; series mostly up to 57.4 µM
# Cytochrome P450 2C9 (Homo sapiens), sequence (P11712 whole entry, looked up): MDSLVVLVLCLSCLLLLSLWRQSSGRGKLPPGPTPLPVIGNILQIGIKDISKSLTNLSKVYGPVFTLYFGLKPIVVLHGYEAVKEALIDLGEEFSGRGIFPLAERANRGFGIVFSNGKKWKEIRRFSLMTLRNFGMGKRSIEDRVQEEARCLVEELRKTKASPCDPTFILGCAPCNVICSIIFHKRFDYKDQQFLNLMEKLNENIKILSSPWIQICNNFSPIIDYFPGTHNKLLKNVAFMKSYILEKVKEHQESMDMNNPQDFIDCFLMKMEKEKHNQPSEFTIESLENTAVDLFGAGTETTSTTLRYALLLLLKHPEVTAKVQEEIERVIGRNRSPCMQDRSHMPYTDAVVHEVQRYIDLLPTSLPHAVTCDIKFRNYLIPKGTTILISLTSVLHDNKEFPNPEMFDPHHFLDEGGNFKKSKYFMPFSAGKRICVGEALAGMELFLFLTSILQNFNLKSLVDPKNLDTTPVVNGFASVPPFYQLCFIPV
# Summary of the method: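 Luminescence, after 20 min with luciferin detection reagent, reflected CYP2C9 turnover during a 1 h NADPH-driven reaction at 37C. Enzyme-substrate mix contained 0.4% bovine serum albumin and was preincubated with compound 10 min at room temperature.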
# [2] = Primary qHTS for inhibitors of nuclear receptor binding SET domain protein 2 (NSD2) in an isogenic RCH-ACV NSD2 p.E1099K mutant (9B) (AID 1645876); settings: RCH-ACV NSD2 E1099K (9B) viability, CellTiter-Glo, 72 h; series mostly up to 44.9 µM; note: nearly all actives have a fitted effect of over 70% in size
# [3] = Primary qHTS for inhibitors of nuclear receptor binding SET domain protein 2 (NSD2) in an RCH-ACV wild type WT cells (2C) (AID 1645877); settings: RCH-ACV (leukaemia line) NSD2 WT (2C) viability, CellTiter-Glo, 72 h; series mostly up to 44.9 µM; note: nearly all actives have a fitted effect of over 70% in size
# [4] = target: Rap guanine nucleotide exchange factor 3 (Homo sapiens) (UniProt O95398); experiment: Counterscreen qHTS for antagonist of cAMP-regulated guanine nucleotide exchange factor 3 (EPAC1) (AID 1645888); settings: Rap1B-BODIPY-GDP nucleotide exchange, fluorescence; series mostly up to 154 µM;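 note: fluorescence loss as bound BODIPY-GDP is released from Rap1B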
# Rap guanine nucleotide exchange factor 3 (Homo sapiens), sequence (O95398 whole entry, looked up): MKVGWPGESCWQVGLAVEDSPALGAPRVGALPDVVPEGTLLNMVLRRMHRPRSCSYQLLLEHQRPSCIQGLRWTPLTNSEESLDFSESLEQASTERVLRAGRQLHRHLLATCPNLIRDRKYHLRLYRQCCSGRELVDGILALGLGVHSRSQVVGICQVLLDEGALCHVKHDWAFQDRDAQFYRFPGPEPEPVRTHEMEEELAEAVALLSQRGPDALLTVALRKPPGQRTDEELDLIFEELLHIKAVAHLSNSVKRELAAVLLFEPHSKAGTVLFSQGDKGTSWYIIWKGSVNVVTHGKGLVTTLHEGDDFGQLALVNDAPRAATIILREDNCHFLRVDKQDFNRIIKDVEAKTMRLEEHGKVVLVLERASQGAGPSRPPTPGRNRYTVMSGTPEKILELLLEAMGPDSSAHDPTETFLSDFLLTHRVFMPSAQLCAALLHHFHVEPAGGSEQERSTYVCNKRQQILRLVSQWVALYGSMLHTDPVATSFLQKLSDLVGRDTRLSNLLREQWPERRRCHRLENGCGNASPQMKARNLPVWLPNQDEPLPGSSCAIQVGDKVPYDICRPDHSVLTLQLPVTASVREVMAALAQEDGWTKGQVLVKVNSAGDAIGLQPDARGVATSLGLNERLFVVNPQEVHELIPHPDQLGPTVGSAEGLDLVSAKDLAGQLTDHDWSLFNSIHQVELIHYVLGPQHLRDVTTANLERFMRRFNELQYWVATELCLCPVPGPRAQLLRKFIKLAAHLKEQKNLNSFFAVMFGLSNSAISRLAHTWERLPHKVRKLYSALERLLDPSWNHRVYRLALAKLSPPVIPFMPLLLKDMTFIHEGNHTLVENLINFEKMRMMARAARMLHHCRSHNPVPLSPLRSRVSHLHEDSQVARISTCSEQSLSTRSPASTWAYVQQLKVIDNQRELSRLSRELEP
# Summary of the method: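 Measured: fluorescence of BODIPY-GDP bound to Rap1B, which falls as exchange proceeds. Conditions include 50 uM competing GDP, 5 and 30 min reads, and a later cAMP challenge for antagonist detection.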
# [5] = NCATS anti-infectives library activity on HEK293 viability as a counter-qHTS vs the C. elegans viability qHTS (AID 1745854); settings: HEK293 viability counter-screen; series mostly up to 41.8 µM
# Summary of the method: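 HEK293 cells, 1500 per well, exposed 24 hr at 37C in 5% CO2 to compounds in a 1:5 titration, up to 41.7 uM final. Viability read as CellTiter-Glo luminescence after 10 min at room temperature.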
smiles,measurement,setting,value
Cc1cc(OI)c(C(C)C)cc1-c1cc(C(C)C)c(OI)cc1C,Potency,[1],12.3 µM (active)
same,Potency,[2],inactive
same,Potency,[3],inactive
NC(=O)N[C@@H](CCC(=O)O)C(=O)O,Potency,[1],inactive
same,Potency,[2],inactive
same,Potency,[3],inactive
NS(=O)(=O)c1ccc(NC(=O)CCC(=O)O)cc1,Potency,[1],inactive
same,Potency,[2],inactive
same,Potency,[3],inactive
O=C(O)[C@@H]1[C@H]2C[C@H]3c4[nH]c5ccccc5c4CCN3C[C@@H]2CC[C@@H]1O,Potency,[1],inactive
same,Potency,[2],inactive
same,Potency,[3],inactive
NC(=O)CC[C@@H](N)C(=O)O,Potency,[1],inactive
same,Potency,[2],inactive
same,Potency,[3],inactive
CC(=O)Nc1ccccc1,Potency,[1],inactive
same,Potency,[2],inactive
same,Potency,[3],inactive
O=C(CN1CCNCC1)NC1CCCCC1,Potency,[1],inactive
same,Potency,[2],inactive
same,Potency,[3],inactive
CN/C(=C\[N+](=O)[O-])NCCSCc1csc(CN(C)C)n1,Potency,[1],inactive
same,Potency,[2],inactive
same,Potency,[3],inactive
C/C=C1\[C@H]2C=C(C)C[C@]1(N)c1ccc(=O)[nH]c1C2,Potency,[1],inactive
same,Potency,[2],inactive
same,Potency,[3],inactive
NS(=O)(=O)c1cc(-c2nn[nH]n2)c(NCc2cccs2)cc1Cl,Potency,[1],10.7 µM (active) and 19.5 µM (active)
same,Potency,[2],inactive
same,Potency,[3],inactive
Cc1cccc(C(=O)O)c1O,Potency,[1],inactive
same,Potency,[2],inactive
same,Potency,[3],inactive
COc1ccc2cc(CCC(C)=O)ccc2c1,outcome,[4],inactive
CC(C)=CCC/C(C)=C/CO,Potency,[2],inactive
same,Potency,[3],inactive
Nc1ccc(C(=O)Oc2ccccc2)c(O)c1,Potency,[2],inactive
same,Potency,[3],inactive
NC(N)=NCCN1CCCCCCC1,outcome,[2],inactive [at 0.588 µM]
same,"activity change, negative = cell killing",[3],1.99% [at 0.588 µM]
CCc1nnc(NS(=O)(=O)c2ccc(N)cc2)s1,Potency,[2],inactive
same,Potency,[3],inactive
CC(C)(C)C(=O)OCOC(=O)[C@@H]1N2C(=O)[C@@H](NC(=O)[C@H](N)c3ccccc3)[C@H]2SC1(C)C,Potency,[2],inactive
same,Potency,[3],inactive
CCOC(=O)[C@H](CCc1ccccc1)N[C@@H](C)C(=O)N1Cc2cc(OC)c(OC)cc2C[C@H]1C(=O)O,Potency,[1],12.3 µM (active)
same,Potency,[2],inactive
same,Potency,[3],inactive
same,outcome,[5],inactive
CC(=O)NS(=O)(=O)c1ccc(N)cc1,Potency,[2],inactive
same,Potency,[3],inactive
CC(C)C[C@@H](N)C(=O)O,Potency,[2],inactive
same,Potency,[3],inactive
CN[C@@H]1[C@@H](O)[C@@H](O[C@@H]2[C@H](O)[C@H](O[C@H]3OC(CN)=CC[C@H]3N)[C@@H](N)C[C@H]2N)OCC1(C)O (stereo partly specified),Potency,[2],inactive
same,Potency,[3],inactive
CC(=O)N(CC(O)CO)c1c(I)c(C(=O)NCC(O)CO)c(I)c(C(=O)NCC(O)CO)c1I (stereo unspecified),Potency,[2],inactive
same,Potency,[3],inactive
